Our source for the growth values is PubChem BioAssay (NCI).

This is part of a sample that, as a whole, favours compounds with a hit. Of some 83,000 tested, about 20% had one in any assay.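 Values shown are percent growth following 48 h exposure of cells in 96-well plates to a single concentration of compound; below 10 was considered active.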 A number with no mark means an inactive call. Activity calls are given as the source filed them.

What all share (assay): NCI-60 one-dose screen, 48 h (100 = growth as untreated, 0 = no growth, -100 = all killed)
What all share (conditions): 10 µM unless noted

Assay [1] relates to NCI-H23 lung.
In assay [2] the test system is NCI-H226 lung.
The test system of assay [3] is NCI-H322M lung.
Assay [4] concerns HOP-62 NSCLC.
Assay [5] deals with NCI-H460 lung.
Assay [6] concerns HOP-92 NSCLC.
Assay [7] deals with NCI-H522 lung.
For assay [8], the system named is A549/ATCC NSCLC.
Assay [9] relates to 786-0 renal.
Assay [10] deals with COLO 205 colon.

As to `N#C/C(=C\c1cn(Cc2ccccc2)c2ccccc12)C(=O)Nc1ncc(Cc2ccccc2Cl)s1`, the growth in [1] was -29.3% (active); in [2] it was -33.6% (active); in assay [3] it was 36.1%; in assay [4] it was 12.5%; in [5], -44.2% (active); in [6], -6.07% (active). For the same compound, the growth in [7] is 30.3%; in [8], 8.73% (active); in [9], 6.01% (active); in assay [10], -2.97% (active).
In the case of `Clc1ccccc1-c1cnn2cc(-c3ccccc3)cnc12`, the growth was 90.3% in assay [1]; 83.2% in assay [2]; 87% in assay [3]; 86% in assay [4]; 75.3% in assay [5]; 82.9% in assay [6]. The growth in assay [7] is 77.3%; in assay [8], 70.5%; in assay [9], 76.7%; in [10], 91.8%.
Consider `Cc1ccc(C(=O)Nc2cccc(C#Cc3cccc4[nH]nc(N)c34)c2)cc1C(F)(F)F`, for which the growth is 51.8% in assay [1]; 55.8% in assay [2]; 79.2% in [3]; 58.7% in assay [4]; 75.6% in assay [5]; 63.8% in assay [6]. Further, the growth was 60.2% in [7], 67.5% in assay [8], 62.6% in assay [9] and 40.2% in assay [10].
On to `Cn1c(=O)c2[nH]c(SCC(=O)Nc3ccc(C(=O)/C=C/c4ccccc4Cl)cc3)nc2n(C)c1=O`, for which the growth was 98.1% in [1]; 93.1% in [2]; 97.6% in [3]; 90.4% in [4]; 102% in assay [5]; 65% in [6]. The growth in [7] is 94.3%; in [8] it was 86.7%; in [9] it was 88.3%; in [10] it was 117%.
For `NS(=O)(=O)c1ccc(-c2cc(-c3nnc(SCC(=O)Nc4ccc(C(=O)/C=C/c5ccc(Cl)cc5)cc4)n3-c3ccccc3)c3ccccc3n2)cc1`, the growth was 102% in [1]; 96.6% in assay [2]; 89.3% in assay [3]; 100% in [4]; 97.7% in assay [5]; 93.1% in assay [6]. Further, the growth in [7] was 89.9%; in assay [8], 95%; in assay [9] it was 73.4%; in assay [10] it was 103%.
As to `O=C(Nc1cc(Cl)ccc1O)c1cccc(Nc2ccnc(C(F)(F)F)c2)c1`, the growth in [1] is 11.6%; in [2] it was 54.2%; in [3], 59.1%; in assay [4], 64.8%; in [5] it was 30.5%; in assay [6], 53.6%. Also, the growth in assay [7] is 30.6%; in assay [8] it was 37.1%; in [9] it was 49.3%; in assay [10], 90.9%.
Regarding `O=C(CCl)NNc1nccc(Nc2ccc(S(=O)(=O)Nc3ccncc3)cc2)n1`, the growth in assay [1] is 40.5%; in assay [2] it was 70.8%; in assay [3], 64.4%; in assay [4], 83.2%; in assay [5], 27.9%; in assay [6], 37.3%. For the same compound, the growth is -42.9% (active) in assay [7], 71.5% in [8], 24.1% in [9] and 82.2% in [10].
Consider `O=C(Nc1ccc(Cl)cc1)Oc1c(Cl)c(Cl)c(Cl)c(Cl)c1Cl`, for which the growth in assay [1] is 86.1%; in [2], 89.6%; in [3] it was 95.2%; in assay [4], 85.6%; in [5], 101%; in assay [6] it was 41%. For the same compound, the growth in assay [7] was 83.2%; in [8] it was 93.3%; in [9] it was 94.7%; in assay [10] it was 105%.
In the case of `C[C@H](CCCC(=O)NCC#CCN1CCN(C)CC1)[C@H]1CC[C@H]2[C@@H]3CC[C@@H]4CC(=O)CC[C@]4(C)[C@H]3CC[C@]12C`, the growth in assay [1] was 87.7%; in assay [2] it was 103%; in [3] it was 97.7%; in [4], 96.2%; in assay [5] it was 96%; in assay [6] it was 73.7%. Moreover, the growth is 102% in [7], 95.7% in assay [8], 97% in assay [9] and 95.1% in [10].
Turning to `O=S(=O)(Oc1ccc(Br)cc1)c1ccc(Cl)cc1`, the growth in assay [1] is 89.4%; in assay [2], 100%; in assay [3], 97.3%; in [4], 105%; in assay [5], 110%; in assay [6], 102%. In addition, the growth is 97.4% in [7], 101% in assay [8], 89.2% in assay [9] and 108% in assay [10].
`C=C1C(=O)O[C@H]2[C@H]1CC/C(COC(=O)/C=C\C(=O)NCc1ccc(Cn3c(=O)sn(CCCCC)c3=O)cc1)=C\CC[C@@]1(C)O[C@@H]21`: the growth in [1] is 87.4%; in assay [2] it was 104%; in assay [3] it was 101%; in assay [4], 104%; in [5], 97.8%; in assay [6], 89.7%. In addition, the growth in assay [7] was -7.84% (active); in assay [8], 97.5%; in assay [9] it was 62.8%; in assay [10], 19.3%.
Regarding `CCOc1cccc(/C=N/NC(=O)c2cccc(Nc3ccnc(C(F)(F)F)c3)c2)c1O`, the growth in [1] is 24.9%; in [2], 32.9%; in assay [3] it was 36.5%; in assay [4], 12.3%; in assay [5], 7.86% (active); in [6], 51.3%. Moreover, the growth in [7] was 40.4%; in [8] it was 38%; in assay [9], 2.63% (active); in assay [10], 37%.
For the compound `Cc1ccc(S(=O)(=O)Oc2ccc3sc4cccc(NCCN(C)C)c4c(=O)c3c2)cc1`, the growth was -93.5% (active) in assay [1]; -71.9% (active) in assay [2]; -88.1% (active) in assay [3]; -89.6% (active) in assay [4]; -92.7% (active) in [5]; -77.4% (active) in [6]. Moreover, the growth was -81.7% (active) in [7], -74.1% (active) in assay [8], -85.7% (active) in assay [9] and -83.8% (active) in assay [10].
Regarding `CC(C)=CCNc1ncnc2c1ncn2C1OC(CO)C(O)C1O` (stereo not given), the growth is -19.3% [1 mM] (active) in assay [1]; -70.3% [1 mM] (active) in assay [2]; -4.69% [1 mM] (active) in assay [3]; -17.3% [1 mM] (active) in assay [4]; 2.5% [1 mM] (active) in [5]; -77.2% [1 mM] (active) in [6]. For the same compound, the growth in [7] was -54.2% [1 mM] (active); in assay [8], -8.25% [1 mM] (active); in assay [9], -31.4% [1 mM] (active); in assay [10], -6.05% [1 mM] (active).
`Cn1ccc(=O)nc1`: the growth in assay [1] is 88.7%; in assay [2] it was 104%; in [3] it was 82.9%; in [4], 102%; in assay [5], 38.7%; in assay [6], 104%. For the same compound, the growth in [7] was 49%; in [8] it was 83.2%; in assay [9], 109%; in assay [10], 102%.
For `Cc1cccc(Oc2ccc(Nc3ncnc4ccc(NC(=O)CN5CCN(C)CC5)cc34)cc2Cl)c1`, the growth is 69.6% in assay [1]; 85.2% in [2]; 15.1% in [3]; 60% in assay [4]; 2.18% (active) in assay [5]; 43.1% in assay [6]. Further, the growth in assay [7] was 0.619% (active); in assay [8], 28.4%; in assay [9], -40.7% (active); in [10] it was -43.4% (active).
In the case of `Cc1ccc(S(=O)(=O)c2nc(-c3ccccc3)oc2Sc2nc3ccccc3s2)cc1`, the growth in assay [1] was 20.9%; in assay [2] it was 48.6%; in [3] it was 94%; in [4], 97.1%; in assay [5], 68.1%; in assay [6] it was 73.9%. Also, the growth is 54.1% in assay [7], 101% in assay [8], 35.3% in assay [9] and 102% in assay [10].
`Cc1ccc(C)c2c(C)c(C(=O)Nc3cccc(-n4cccn4)c3)oc12`: the growth in [1] is 73.1% [50 µM]; in assay [2], 62.1% [50 µM]; in [3], 86.5% [50 µM]; in assay [4], 99.4% [50 µM]; in assay [5], 56.4% [50 µM]; in assay [6], 90.8% [50 µM]. Moreover, the growth in assay [7] was 32% [50 µM]; in assay [8], 58.4% [50 µM]; in assay [9] it was 82.2% [50 µM]; in assay [10] it was 62.8% [50 µM].
Turning to `C/C(=N\O)c1ccc(NC(=O)CSc2nnc(-c3cc(-c4ccc(S(C)(=O)=O)cc4)nc4ccccc34)n2-c2ccccc2)cc1`, the growth in assay [1] was 99.2%; in assay [2], 90.3%; in assay [3], 91.7%; in assay [4], 98.7%; in assay [5], 90.4%; in assay [6], 80.7%. The growth is 82.2% in [7], 81.3% in assay [8], 93.9% in [9] and 102% in [10].
Regarding `CC(=O)c1ccc(Nc2nccc(-c3ccc4ccccc4c3)n2)cc1`, the growth in assay [1] is 94.4%; in assay [2], 57.1%; in [3], 97.8%; in [4] it was 102%; in assay [5] it was 98.4%; in [6], 97.5%. The growth was 45.6% in assay [7], 89.1% in [8], 96.9% in assay [9] and 105% in assay [10].
`CO[C@H](C(=O)[C@@H](O)[C@@H](C)O)[C@@H]1Cc2cc3cc(O[C@H]4C[C@@H](O[C@H]5C[C@@H](O)[C@H](O)C(C)O5)[C@H](O)C(C)(O)O4)cc(O)c3c(O)c2C(=O)[C@H]1O[C@H]1C[C@@H](O[C@H]2C[C@@H](O[C@H]3C[C@@H](OC)[C@H](O)C(C)O3)[C@@H](O)C(C)O2)[C@H](O)C(C)O1` (stereo not given in full): the growth is 16.4% in [1]; -29.7% (active) in [2]; 21.1% in [3]; 1.64% (active) in assay [4]; 12.9% in assay [5]; 25.2% in assay [6]. In addition, the growth was -17.6% (active) in assay [7], 6.26% (active) in [8], 26.6% in assay [9] and -42.4% (active) in assay [10].
`Nc1c(C(=O)Nc2cccc(Cl)c2)sc2nc3c(cc12)CCCC3`: the growth in assay [1] is 103%; in [2] it was 83.6%; in assay [3], 108%; in assay [4] it was 91.8%; in assay [5], 100%; in [6] it was 82.7%. In addition, the growth in [7] is 80.3%; in assay [8], 81.7%; in assay [9], 89%; in assay [10], 92.2%.
On to `Nc1ncnc2c1N=C(c1ccc3c(c1)OCO3)CC(c1cccc(Nc3ccnc4cc(C(F)(F)F)ccc34)c1)N2` (stereo not given), for which the growth in assay [1] was 84.2%; in assay [2], 78.1%; in assay [3], 94.3%; in assay [4], 84.5%; in [5], 90.7%; in assay [6], 53.8%. The growth is 73.6% in assay [7], 68.6% in assay [8], 82.5% in assay [9] and 115% in assay [10].
Turning to `CN1CCN(Cc2ccc(NC(=O)c3cncc(C#Cc4cnc(N)c5ncccc45)c3)cc2C(F)(F)F)CC1`, the growth is 22.2% in assay [1]; 7.14% (active) in [2]; 25.1% in assay [3]; -5.02% (active) in assay [4]; -35.5% (active) in assay [5]; 7.16% (active) in assay [6]. In addition, the growth in assay [7] is 9.75% (active); in assay [8] it was 10.6%; in assay [9], -82.3% (active); in assay [10], -55.2% (active).
Turning to `CCN(CC)c1ccc(CNc2cc(C)nc3ccccc23)cc1`, the growth was 26.9% in [1]; 56.2% in assay [2]; 80.3% in assay [3]; 77.1% in assay [4]; 58.2% in [5]; 49.6% in assay [6]. For the same compound, the growth is 53.5% in assay [7], 72.7% in [8], 79.1% in assay [9] and 1.94% (active) in assay [10].
On to `C/C=C(\C)C(=O)N[C@H]1C(O)C[C@]2(C)C3CC[C@@]4(C)C(CC[C@@H]4C(C)N(C)C)C3CCC2C1O` (stereo not given in full), for which the growth was 68.7% in assay [1]; 115% in assay [2]; 65.2% in assay [3]; 86.8% in assay [4]; 30.7% in [5]; 46.6% in assay [6]. Further, the growth in assay [7] is 90.6%; in assay [8], 81.6%; in [9], 68.4%; in [10], 29.4%.
